Read-out in experiment [1]: Epidermal growth factor receptor (EGFR), EGFR (gene 1956)
As to the kind of experiment: BSK_hDFCGF_EGFR: BioMAP Diversity Plus: hDFCGF Assay for Epidermal growth factor receptor (EGFR) Biomarker Activity (AID 2283057). Particulars: primary human foreskin fibroblasts; actives raise or lower the signal. The essentials:
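EGFR levels by ELISA in human dermal fibroblast cultures, 24 h post-treatment, fitted bidirectionally versus DMSO. Parallel wells stained with sulforhodamine B to detect overt cytotoxicity.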

Read-out in experiment [2]: Interleukin-8 (IL8), CXCL8 (gene 3576)
As to the kind of experiment: BSK_hDFCGF_IL8: BioMAP Diversity Plus: hDFCGF Assay for Interleukin-8 (IL8) Biomarker Activity (AID 2283058). Particulars: primary human foreskin fibroblasts; actives raise or lower the signal. The essentials:
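Primary human foreskin fibroblasts (hDFCGF system) dosed with chemical; IL-8 measured by ELISA 24 hours later. Bidirectional curve fitting relative to DMSO baseline; cytotoxicity tracked in parallel cultures by SRB total protein staining.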

Experiment [3] in a line: BSK_hDFCGF_Proliferation: Cell Proliferation Assessment in the BioMAP Diversity Plus: hDFCGF Assay (AID 2283059).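 Further: curves fitted for both rise and fall of signal versus DMSO baseline.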 Particulars: primary human foreskin fibroblasts. The gist of the method:
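Sub-confluent human foreskin fibroblast cultures receive test chemical […]. Relative cell number is quantified by sulforhodamine B staining (0.1%, after 10% TCA fixation) at 560 nm, with bidirectional fitting referenced to DMSO.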

Read-out in experiment [4]: Macrophage colony-stimulating factor (MCSF), CSF1 (gene 1435)
As to the kind of experiment: BSK_hDFCGF_MCSF: BioMAP Diversity Plus: hDFCGF Assay for Macrophage colony-stimulating factor (MCSF) Biomarker Activity (AID 2283060). To be noted: primary human foreskin fibroblasts; actives raise or lower the signal. The essentials: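 Human foreskin fibroblast primary cultures; M-CSF measured by ELISA 24 hours after chemical dosing. Bidirectional fitting relative to DMSO, with overt cytotoxicity tracked by parallel SRB total-protein staining (0.1% SRB, 10% TCA fixation, 560 nm).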

The nature of experiment [5]: BSK_hDFCGF_SRB: Viability Assessment in the BioMAP Diversity Plus: hDFCGF Assay (AID 2283061).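 Further: cells exposed to compound for 24 h before the read.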 To be noted: primary human foreskin fibroblasts. The essentials: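 Human foreskin fibroblasts in 96-well plates were treated 24 h. Total protein was measured by 0.1% SRB staining after 10% TCA fixation, read at 560 nm. Data were fitted bidirectionally against DMSO.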
Read-out in experiment [6]: TIMP metallopeptidase inhibitor 1 (TIMP1), TIMP1 (gene 7076)
As to the kind of experiment: BSK_hDFCGF_TIMP1: BioMAP Diversity Plus: hDFCGF Assay for TIMP metallopeptidase inhibitor 1 (TIMP1) Biomarker Activity (AID 2283062). To be noted: primary human foreskin fibroblasts; actives raise or lower the signal. The essentials:
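Human foreskin fibroblast primary cultures dosed for 24 h; secreted/surface TIMP-1 quantified by ELISA. Bidirectional curve fitting against DMSO baseline; cytotoxicity tracked in parallel cultures by SRB total-protein staining.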

Read-out in experiment [7]: Monokine induced gamma interferon (MIG), CXCL9 (gene 4283)
Description: BSK_hDFCGF_MIG: BioMAP Diversity Plus: hDFCGF Assay for Monokine induced gamma interferon (MIG) Biomarker Activity (AID 2283063). Particulars: primary human foreskin fibroblasts; actives raise or lower the signal. The essentials: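 MIG/CXCL9 measured by ELISA 24 h after dosing primary human skin fibroblasts. Activity fitted in both directions against DMSO controls. Cytotoxicity was checked in parallel cultures by SRB staining read at 560 nm.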

Read-out in experiment [8]: Matrix Metallopeptidase 1 (MMP1), MMP1 (gene 4312)
As to the kind of experiment: BSK_hDFCGF_MMP1: BioMAP Diversity Plus: hDFCGF Assay for Matrix Metallopeptidase 1 (MMP1) Biomarker Activity (AID 2283064). To be noted: primary human foreskin fibroblasts; actives raise or lower the signal. The essentials:
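ELISA read-out of MMP1 from human foreskin fibroblasts (primary skin cells), 24 h post-dose. Gain or loss of signal was fitted bidirectionally versus DMSO negative control; cytotoxicity was checked by SRB in parallel cultures.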

Read-out in experiment [9]: Plasminogen activator inhibitor-1 (PAI1), SERPINE1 (gene 5054)
Description: BSK_hDFCGF_PAI1: BioMAP Diversity Plus: hDFCGF Assay for Plasminogen activator inhibitor-1 (PAI1) Biomarker Activity (AID 2283066). Particulars: primary human foreskin fibroblasts; actives raise or lower the signal. The essentials: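 PAI-1 levels in human dermal foreskin fibroblasts were quantified by ELISA 24 h after dosing, with gain or loss analysed against DMSO. Overt cytotoxicity was checked by sulforhodamine B total-protein staining in parallel cultures.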

Read-out in experiment [10]: Intercellular Adhesion Molecule 1 (ICAM1), ICAM1 (gene 3383)
Description: BSK_KF3CT_ICAM1: BioMAP Diversity Plus: KF3CT Assay for Intercellular Adhesion Molecule 1 (ICAM1) Biomarker Activity (AID 2283067). To be noted: primary human keratinocytes with fibroblasts; actives raise or lower the signal. The essentials:
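Human keratinocyte–foreskin fibroblast co-culture was treated for 24 h. Cell-surface ICAM-1 was quantified by ELISA, fitted bidirectionally relative to DMSO. Cytotoxicity was checked in parallel cultures by SRB total-protein staining.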

Read-out in experiment [11]: Interferon-gamma inducible Protein 10 (IP10), CXCL10 (gene 3627)
Description: BSK_KF3CT_IP10: BioMAP Diversity Plus: KF3CT Assay for Interferon-gamma inducible Protein 10 (IP10) Biomarker Activity (AID 2283068). To be noted: primary human keratinocytes with fibroblasts; actives raise or lower the signal. The gist of the method: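 ELISA read-out of IP-10 after 24 h chemical dosing of human skin primary co-culture (keratinocytes, foreskin fibroblasts). Gain or loss of signal relative to DMSO, bidirectional curve fit.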

Experiment [12] can be described thus: BSK_KF3CT_SRB: Viability Assessment in the BioMAP Diversity Plus: KF3CT Assay (AID 2283069).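 Further: read 24 h after compound addition.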 Particulars: primary human keratinocytes with fibroblasts. The gist of the method: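 SRB read-out at 560 nm (0.1% stain, TCA-fixed cells) gauges overt cytotoxicity in a human skin keratinocyte–fibroblast co-culture 24 h post-dosing. Signal change was fitted bidirectionally relative to DMSO control.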

Read-out in experiment [13]: Interleukin-1 alpha (IL1a), IL1A (gene 3552)
Description: BSK_KF3CT_IL1a: BioMAP Diversity Plus: KF3CT Assay for Interleukin-1 alpha (IL1a) Biomarker Activity (AID 2283070). Particulars: primary human keratinocytes with fibroblasts; actives raise or lower the signal. The gist of the method:
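Primary skin co-culture (keratinocytes, foreskin fibroblasts), 24 h exposure; ELISA for IL-1a; bidirectional curve fit vs DMSO.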

Read-out in experiment [14]: TIMP metallopeptidase inhibitor 2 (TIMP2), TIMP2 (gene 7077)
Description: BSK_KF3CT_TIMP2: BioMAP Diversity Plus: KF3CT Assay for TIMP metallopeptidase inhibitor 2 (TIMP2) Biomarker Activity (AID 2283071). To be noted: primary human keratinocytes with fibroblasts; actives raise or lower the signal. The gist of the method:
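TIMP-2 measured by ELISA at 24 h in human keratinocyte/fibroblast primary co-cultures exposed to chemicals. Both increases and decreases were fitted against DMSO. Parallel cultures were stained with SRB for total protein as an overt-cytotoxicity check.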

Read-out in experiment [15]: Transforming growth factor beta 1 (TGFb1), TGFB1 (gene 7040)
Description: BSK_KF3CT_TGFb1: BioMAP Diversity Plus: KF3CT Assay for Transforming growth factor beta 1 (TGFb1) Biomarker Activity (AID 2283072). Particulars: primary human keratinocytes with fibroblasts; actives raise or lower the signal. The essentials: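 ELISA quantifies TGF-b1 at 24 h post-dose in a primary human skin co-culture of keratinocytes and fibroblasts, with gain or loss judged against DMSO. Parallel SRB total-protein staining flags overt cytotoxicity.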

Read-out in experiment [16]: C-C motif chemokine 2 (Homo sapiens) (UniProt P13500)
As to the kind of experiment: BSK_KF3CT_MCP1: BioMAP Diversity Plus: KF3CT Assay for Monocyte Chemoattractant Protein 1 (MCP1/CCL2) Biomarker Activity (AID 2283073). To be noted: primary human keratinocytes with fibroblasts; actives raise or lower the signal. The gist of the method:
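Human keratinocyte–foreskin fibroblast co-culture; MCP-1 measured by ELISA 24 h after dosing. Bidirectional fit vs DMSO; cytotoxicity tracked by SRB total protein in parallel cultures.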

Read-out in experiment [17]: Matrix Metallopeptidase 9 (MMP9), MMP9 (gene 4318)
As to the kind of experiment: BSK_KF3CT_MMP9: BioMAP Diversity Plus: KF3CT Assay for Matrix Metallopeptidase 9 (MMP9) Biomarker Activity (AID 2283074). To be noted: primary human keratinocytes with fibroblasts; actives raise or lower the signal. The essentials:
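ELISA read-out of MMP-9 at 24 h post-dosing in a co-culture of human skin keratinocytes and foreskin fibroblasts. Gain or loss of signal was fitted in both directions against DMSO.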

Read-out in experiment [18]: urokinase plasminogen activator (uPA), PLAU (gene 5328)
As to the kind of experiment: BSK_KF3CT_uPA: BioMAP Diversity Plus: KF3CT Assay for urokinase plasminogen activator (uPA) Biomarker Activity (AID 2283075). Particulars: primary human keratinocytes with fibroblasts; actives raise or lower the signal. The gist of the method:
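Skin co-culture (keratinocytes + foreskin fibroblasts), human primary; 24 h post-dose; uPA by ELISA; gain/loss fit vs DMSO baseline.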

Read-out in experiment [19]: CD40, CD40 (gene 958)
Description: BSK_LPS_CD40: BioMAP Diversity Plus: LPS Assay for CD40 Biomarker Activity (AID 2283076). Particulars: primary human HUVEC with PBMC; actives raise or lower the signal. The gist of the method:
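HUVEC plus PBMC co-culture stimulated with LPS; CD40 quantified by ELISA 24 h after compound dosing. Fitting was bidirectional relative to DMSO. SRB staining of parallel cultures flagged overt cytotoxicity.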

Read-out in experiment [20]: Vascular cell adhesion molecule 1 (VCAM1), VCAM1 (gene 7412)
Description: BSK_hDFCGF_VCAM1: BioMAP Diversity Plus: hDFCGF Assay for Vascular cell adhesion molecule 1 (VCAM1) Biomarker Activity (AID 2283065). Particulars: primary human foreskin fibroblasts; actives raise or lower the signal. The gist of the method:
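Human foreskin fibroblast primary cells dosed with chemical, VCAM-1 measured by ELISA at 24 h. Bidirectional curve fitting relative to DMSO as negative control/baseline.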

The source made the active and inactive calls. How the source made its calls: active means hit-call score of the fitted dose curve at least 0.9, where 1 is the maximum; inactive means score below 0.9.

A word on the AC50: it is the midpoint of the concentration-response curve, whichever way the signal moves.

As to `CCCCC(CC)COP(=O)(OCC(CC)CCCC)OCC(CC)CCCC` (stereo not drawn), the outcome in [1], in experiment [2], in [4], in [5], in [6] and in experiment [7] was inactive. Moreover, the outcome in [8], in [9], in experiment [10], in [11], in experiment [12] and in experiment [13] was inactive. Further, the outcome in experiment [14], in experiment [15], in experiment [16], in [17], in experiment [18] and in [19] was inactive. In experiment [3], the AC50 is 7.49 µM (active).
Take `CC1=C(C)S(=O)(=O)CCS1(=O)=O`: the result in experiment [1], in [2], in experiment [3], in [4], in experiment [5] and in experiment [6] was inactive. The outcome in [7], in [8], in experiment [20], in experiment [9], in experiment [10] and in experiment [11] was inactive. For the same molecule, the result in [12], in [13], in experiment [14], in experiment [15], in experiment [16] and in experiment [17] was inactive. Further, the outcome in [18] was inactive. Besides, in [19], the AC50 was 4.33 µM (active).
`CCc1nc(N)nc(N)c1-c1ccc(Cl)cc1`: the outcome in experiment [1], in experiment [2], in experiment [3], in [4], in experiment [5] and in experiment [6] was inactive. In addition, the outcome in experiment [7], in experiment [8], in experiment [20], in experiment [9], in experiment [10] and in experiment [11] was inactive. In addition, the result in experiment [12], in experiment [13], in [15], in experiment [16], in experiment [17] and in experiment [18] was inactive. Also, in [19], the outcome was inactive.

For the origin of these results see PubChem BioAssay (EPA / NIEHS).
